HT1080NT lethal: kills 2HG-producing HT-1080-NT fibrosarcoma cells; 1.6% of 360,000 active; HT-1080-NT fibrosarcoma viability, CellTiter-Glo ATP luminescence, 48 h; Potency, µM (highest dose often 46.1 µM), hits mostly cytotoxic;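 also: NT is the 2HG producing partner of a matched IDH1 knockdown line; nearly all actives have a fitted effect of over 55% in size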
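Read-out is CellTiter-Glo luminescence after 10 minutes at room temperature, following 48 hours' compound treatment of HT-1080-NT cells (750 cells/well, RPMI, 5% FBS, 37 degrees C).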
HT1080 IDH1KD tx: HT-1080 IDH1 knockdown cell toxicity (counter line); 2% of 360,000 active; HT-1080 IDH1 knockdown viability, ATP luminescence, 48 h; Potency, µM (doses to about 46.1 µM), most hits filed as cytotoxic
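Luminescent ATP read-out (CellTiter-Glo, 10 min at room temperature) after 48 h compound exposure at 37 °C gave viability of IDH1-knockdown HT-1080 cells. Activity was normalised to DMSO and cell-free wells, then fitted as concentration-response curves.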
SW480 rereplic: inducers of DNA re-replication in SW480 colon cancer cells | SW480 DNA re-replication, Hoechst DNA content imaging, 48 h | Potency, µM (top dose mostly 46.1 µM), usual class: activators | 1.8% of 340,000 active | AID 624297; also: nearly all actives have a fitted effect of over 55% in size
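Readout is total intensity of Hoechst-stained nuclei, excited at 405 nm and collected at 500-530 nm. Compound treatment lasted 48 hr at 37 C in 5% CO2 before staining.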
KB-3-1 cytotox: kills parental KB-3-1 adenocarcinoma cells; 1.4% of 400,000 active; Potency, µM (doses to about 46.1 µM), actives largely listed as cytotoxic; KB-3-1 viability, CellTiter-Glo ATP luminescence, 72 h; also: nearly all actives have a fitted effect of over 60% in size
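Luminescent ATP read-out (CellTiter-Glo) measures survival of drug-naive KB-3-1 cells after 72 h compound exposure at 37 °C. Titration series was screened from lowest to highest concentration, with DMSO vehicle plates as background controls.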
KB-V1 MDR tox: KB-V1 MDR subline cytotoxicity; Potency, µM (doses to about 46.1 µM), hits mostly cytotoxic; 3.4% of 400,000 active; AID 1347076; KB-V1 MDR cells viability, CellTiter-Glo, 72 h; also: nearly all actives have a fitted effect of over 60% in size
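qHTS viability screen in drug-selected KB-V1 MDR cells: 72 h compound treatment at 37 degrees C, ATP luminescence end point.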
MCF10A rerep: inducers of DNA re-replication in MCF 10A breast cells. AID 624296. Potency, µM (doses to about 46.1 µM), usual class: activators. MCF 10A DNA re-replication, Hoechst nuclear intensity, 48 h. 2.9% of 350,000 active; also: nearly all actives have a fitted effect of over 50% in size
Large screens that a line does not name were inactive; ! = not confirmed by another sample. Only some compounds are listed: those with a hit (about 8% of all), similar ones and a draw of the others. Calls follow the shape of the dose curve; as a rule, active = well fitted curve in the direction sought with a large enough effect; inconclusive = small, poorly fitted or top-dose-only effect, or another doubt; inactive = no such curve, though single readings can be large; an effect the other way counts as inactive or inconclusive.

Cc1cccc(C(=O)Nc2c(C(=O)N(C)C)cnn2-c2ccccc2)c1	KB-V1 MDR tox inconclusive
CCN(CC)c1ccc(NC(=O)c2nc3nc(C)cc(C(F)F)n3n2)cc1	none
Cc1cc(C)c(C(=O)COC(=O)CNC(=O)c2ccccc2C)c(C)c1	KB-3-1 cytotox inconclusive
CN(C)c1ccccc1-c1cc(NC=O)c2ncc(-c3cccc(C(F)(F)F)c3)n2c1	HT1080NT lethal inconclusive, HT1080 IDH1KD tx 29.1µM, KB-3-1 cytotox inconclusive, KB-V1 MDR tox inconclusive (no result: SW480 rereplic, MCF10A rerep)
CCOc1ccc(Nc2nc(N)nc(CCl)n2)cc1	HT1080NT lethal 0.82µM, HT1080 IDH1KD tx inconclusive, SW480 rereplic inconclusive, KB-3-1 cytotox 13µM, MCF10A rerep inconclusive
Cc1ccc(S(=O)(=O)C(C#N)c2nc3ccccc3nc2N2CC(C)OC(C)C2)cc1C (stereo unspecified)	SW480 rereplic inconclusive, MCF10A rerep 15µM
Oc1ccc(/C(Cc2ccccn2)=N\Nc2ccccc2)c(O)c1	HT1080NT lethal inconclusive, HT1080 IDH1KD tx 9.2µM, SW480 rereplic inconclusive, KB-V1 MDR tox inconclusive, MCF10A rerep inconclusive
Cc1cccc(-n2ncc3c(NCc4ccc5c(c4)OCO5)ncnc32)c1	none
CCN1CCN(CC(=O)N2N=C(c3cccs3)CC2c2ccc(OC)c(OC)c2)C(=O)C1=O (stereo unspecified)	none
Nc1nc2ccccc2cc1C(=O)NCc1cccs1	KB-V1 MDR tox 16µM (no result: SW480 rereplic, MCF10A rerep)
CCn1cc(CN(C)C(=O)/C=C/c2ccc([N+](=O)[O-])cc2)c(C)n1	KB-V1 MDR tox 18.4µM
COc1ccc(NC(=O)C2(C)CCN2C(=O)C(C)C)cc1F (stereo unspecified)	HT1080 IDH1KD tx inconclusive (no result: SW480 rereplic, MCF10A rerep)
Cc1ccc(NC(=O)COC(=O)c2nn(-c3ccc(Cl)cc3)cc2O)cc1	HT1080NT lethal inconclusive, HT1080 IDH1KD tx inconclusive, MCF10A rerep inconclusive
CN1CCN(c2cc3c(c4c2[nH]c2ccccc24)C(=O)CC(C)(C)C3)CC1	SW480 rereplic inconclusive, KB-3-1 cytotox inconclusive, MCF10A rerep 20.6µM
CCn1nc(NC(=O)c2cccs2)c2cc3ccccc3nc21	SW480 rereplic 15µM, KB-3-1 cytotox inconclusive, MCF10A rerep 18µM
Cc1ccccc1C(=O)Nc1ccc2nc3n(c(=O)c2c1)CCC3	KB-3-1 cytotox 6.5µM, KB-V1 MDR tox inconclusive
Cn1nc(C(F)(F)F)c(C(=O)Nc2ccc(F)cc2F)c1Cl	none
CCN1CCN(C(=O)C2CCN(Cc3nc(-c4cccc(Cl)c4)oc3C)CC2)CC1	none
CCOC(=O)c1c(C)nc(C)c(C(=O)OCC)c1-c1ccc(O)c(OC)c1	SW480 rereplic 3.7µM, MCF10A rerep inconclusive
CC(=O)Nc1cccc(OCC(=O)NS(=O)(=O)c2ccc(C)cc2)c1	none
COC(=O)c1ccc2nc(-c3ccc(F)cc3)c(CC3CCCCC3)n2c1	KB-V1 MDR tox inconclusive (no result: SW480 rereplic, MCF10A rerep)
CCN(CC)c1ccccc1/C=C/[n+]1ccc(CCCCI)c2ccccc21	KB-3-1 cytotox 3.7µM, KB-V1 MDR tox inconclusive (no result: HT1080NT lethal, HT1080 IDH1KD tx, SW480 rereplic, MCF10A rerep)
CCNC(=O)c1ccccc1NC(=O)c1cccc(S(=O)(=O)N2CCC(C)CC2)c1	KB-V1 MDR tox 16µM
CC(C)CCC(CCNCc1ccccn1)c1ccc(Cl)cc1 (stereo unspecified)	HT1080NT lethal inconclusive, HT1080 IDH1KD tx inconclusive, SW480 rereplic inconclusive, KB-3-1 cytotox inconclusive, KB-V1 MDR tox 10µM, MCF10A rerep inconclusive
CCC(C(=O)NCc1ccco1)N(C(=O)CNS(=O)(=O)c1ccccc1)C1CCCCC1 (stereo unspecified)	KB-V1 MDR tox inconclusive, MCF10A rerep 4.11µM
CN(C(=O)CC1C(=O)NCCN1Cc1ccoc1)C1CCOCC1 (stereo unspecified)	none
CCN(CC)CCn1c2c(c(SCC(=O)Nc3cccc4ccccc34)nc1=O)CCC2	none
CCCCc1nn(-c2cc(Cl)ccc2OC)c2c1C(=O)CC(C)(C)C2	none
OCC1OC(n2cnc3c(NCc4ccco4)ncnc32)C(O)C1O (stereo unspecified)	HT1080NT lethal 12µM, HT1080 IDH1KD tx 12µM, SW480 rereplic 8.2µM, KB-3-1 cytotox 13µM!, KB-V1 MDR tox inconclusive, MCF10A rerep 1µM
Cc1cccc(CCNC(=O)Cn2ncc3c(=O)oc4ccccc4c32)c1	none (no result: HT1080NT lethal, HT1080 IDH1KD tx, SW480 rereplic, MCF10A rerep)
COc1cc(C)c(S(=O)(=O)N2CCOCC2)cc1C	SW480 rereplic 8.2µM, MCF10A rerep 3.3µM
Cc1ccc(C(=O)NC(C)C2CC3CCC2C3)cc1 (stereo unspecified)	MCF10A rerep inconclusive
CCC(C)(C)C1CCC2(CC1)NC(=S)N(c1ccccc1)N2 (stereo unspecified)	HT1080NT lethal inconclusive, HT1080 IDH1KD tx 18.4µM, KB-3-1 cytotox inconclusive, MCF10A rerep inconclusive
C=CCNC(=O)C1CCN(c2cnccn2)CC1	HT1080NT lethal inconclusive, KB-V1 MDR tox inconclusive, MCF10A rerep 0.231µM
Cc1cc(NC(=O)CSc2nnc(-c3ccoc3C)o2)no1	HT1080NT lethal 11.2µM, HT1080 IDH1KD tx 6.31µM, SW480 rereplic 20.6µM
COc1cccc(C(C(=O)NC2CCCC2)N2CCN(c3cc(C)ccc3C)CC2)c1OC (stereo unspecified)	HT1080NT lethal inconclusive, HT1080 IDH1KD tx inconclusive, KB-3-1 cytotox inconclusive, KB-V1 MDR tox 16µM (no result: SW480 rereplic, MCF10A rerep)
O=C(NNC(=O)c1cccs1)c1ccc(Br)o1	none
CCS(=O)(=O)CCSc1nc(-c2ccc(Br)cc2)cc(-c2ccccc2)c1C#N	none (no result: HT1080NT lethal, HT1080 IDH1KD tx, SW480 rereplic, MCF10A rerep)
Cc1cc(C)c(C#N)c(SCc2nnc(-c3ccccc3)o2)n1	SW480 rereplic 8.2µM, KB-V1 MDR tox 3.7µM, MCF10A rerep 2.6µM
CCCCNC(=S)NNC(=O)CCn1nc(C)c(Br)c1C	HT1080NT lethal 0.89µM, HT1080 IDH1KD tx 1.1µM, SW480 rereplic 8.2µM
Nc1cc(=O)nc(SCC(=O)Nc2ccccc2)n1CCc1ccccc1	none (no result: HT1080NT lethal, HT1080 IDH1KD tx, SW480 rereplic, MCF10A rerep)
